Rows were chosen to be rich in hits. Some 6.8% of all compounds tested hit in one or more screens of this group.
C diff growth – C. difficile growth inhibition. 0.25% of 86,000 active. growth activity, negative = inhibition, % at 16 µg/mL (by protocol). AID 1259249. Clostridium difficile clinical isolate growth, OD600, 24 h; stronger effect = lower value;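 active means mean growth activity at or below -80% and every replicate also at or below -80%; inconclusive means mean at or below -80% but some replicate above -80%; inactive means mean growth activity above -80%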;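 further: 0% = DMSO wells and -100% = levofloxacin 16 µg/mL wells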
Pf Dd2 inh – P. falciparum Dd2 growth inhibition; SYBR Green, 72 h; stronger effect = lower value; activity change, % at 10 µM; 2.3% of 94,000 active; in the data active means activity change below about -80%; inconclusive means no clear call, values can overlap the other calls
T cruzi growth-1 – T. cruzi proliferation inhibition; 5.9% of 77,000 active; T. cruzi beta-gal in NIH3T3, GalScreen luminescence, 90 h; inhibition, % at 8.34 µM;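 active means mean inhibition above about 93%, with at least 55% of replicates each passing it, limit read from the data, passing the limit was not always enough; inconclusive means only one of those two conditions holds; inactive means neither condition holds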
T cruzi growth-2 – blocks T. cruzi growth in NIH3T3 host cells; shares compounds with T cruzi growth-1; T. cruzi beta-gal in NIH3T3, GalScreen luminescence, 90 h; inhibition, % at 8.35 µM; 72% of 5,600 active;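 active means mean replicate inhibition above about 95% and at least 55% of replicates individually reaching it, limit read from the data; inconclusive means only one of the two criteria is met; inactive means neither criterion is met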
T cruzi growth-3 – inhibitors of T. cruzi proliferation. 21% of 5,600 active. T. cruzi beta-gal in NIH3T3, GalScreen luminescence, 90 h. shares compounds with T cruzi growth-1. inhibition, % at 2.09 µM;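 active means mean inhibition above about 95%, with at least 55% of replicates also reaching it, limit read from the data; inconclusive means meets just one of the two conditions; inactive means meets neither condition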;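 further: plate controls were neutral control median for no effect and positive control median for full effect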
3T3 cytotox – cytotoxicity in mouse NIH/3T3 fibroblasts; shares compounds with T cruzi growth-1; NIH/3T3 viability, CellTiter-Glo ATP luminescence, 90 h; cytotoxicity (signal decrease), % at 8.35 µM; 14% of 5,600 active;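 active means mean signal decrease across replicates above about 35% based on untreated-well scatter, with enough replicates individually passing, limit read from the data; inconclusive means no rule stated though some were filed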;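 further: 0% = median of neutral control wells and 100% = median of positive control wells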
NIH3T3 tox 2 – kills mouse NIH/3T3 fibroblasts; shares compounds with T cruzi growth-1; NIH/3T3 viability, CellTiter-Glo ATP luminescence, 90 h; inhibition, % at 24.9 µM; 56% of 5,600 active;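 active means mean loss of cell viability signal at or above a set limit, and enough replicates individually reaching it; inconclusive means meets only the mean limit or only the replicate share; inactive means meets neither condition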;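 further: 0% = median of neutral control wells and 100% = median of positive control wells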
Active calls of the source: *; ? = inconclusive; . = no result shown; ! = repeats disagree.

SMILES | C diff growth | Pf Dd2 inh | T cruzi growth-1 | T cruzi growth-2 | T cruzi growth-3 | 3T3 cytotox | NIH3T3 tox 2
COc1cccc(-c2ccc3c(c2)[C@H]2[C@H](CCN2S(=O)(=O)c2ccc(F)cc2)[C@H](CO)N3C)c1 | -6 | 8 | 101* | 103* | 100* | 32 | 6
C[C@@H]1CN([C@H](C)CO)C(=O)c2cc(NS(=O)(=O)c3ccc(Cl)cc3)ccc2O[C@@H]1CN(C)Cc1ccc(-c2ccccc2)cc1 | 14 | 10 | ? | 98* | 85 | 92* | 105*
O=C(C[C@@H]1CC[C@@H]2[C@H](COC[C@H](O)CN2C(=O)c2ccccc2)O1)Nc1ccc(-c2ccccc2)cc1 | 6 | -27 | 25 | . | . | . | .
CCCNC(=O)[C@@H]1[C@@H](CO)[C@@H]2Cn3c(ccc(-c4ccc(F)cc4)c3=O)[C@@H]2N1C | 1 | 12 | 37 | . | . | . | .
N#C[C@@H]1[C@H](c2ccc(C#Cc3ccccc3F)cc2)[C@@H](CO)N1C(=O)C1CC1 | -3 | -7 | 99* | 99* | 43 | 6 | 43*
O=C(c1ccccn1)N1CC[C@@H]2[C@H](CO)Nc3ccc(C#Cc4ccccc4)cc3[C@@H]21 | -15 | 2 | 84 | . | . | . | .
Cc1ccc(S(=O)(=O)N(C)C[C@@H]2OCCCC[C@H](C)Oc3ccc(N(C)C)cc3C(=O)N([C@H](C)CO)C[C@H]2C)cc1 | 0 | ? | 88 | . | . | . | .
CNC[C@H]1Oc2ccc(NC(=O)Nc3ccc4c(c3)OCO4)cc2CC(=O)N([C@@H](C)CO)C[C@@H]1C | -1 | -6 | 78 | . | . | . | .
CCC(=O)N1CCC2(CC1)CN(S(C)(=O)=O)[C@H](CO)c1c2c2ccc(OC)cc2n1C | -2 | 26 | . | . | . | . | .
CC(C)C#Cc1ccc2c(c1)O[C@H](CN(C)Cc1cncnc1)[C@H](C)CN([C@H](C)CO)S2(=O)=O | -5 | -2 | 11 | . | . | . | .
C[C@H](O)C#Cc1ccc([C@H]2[C@H](CO)N3CCCCN(C(=O)c4ccncc4)C[C@@H]23)cc1 | -8 | -13 | -23 | . | . | . | .
CC(=O)N1CCCCN2[C@@H](CO)[C@@H](c3ccc(-c4ccccc4)cc3)[C@@H]2C1 | -14 | -6 | 85 | . | . | . | .
CCCC(=O)Nc1ccc2c(c1)C(=O)N(C)C[C@@H](OC)[C@@H](C)CN(Cc1ccncc1)[C@@H](C)CO2 | . | . | 12 | . | . | . | .
C[C@@H]1CCCCO[C@H](CN(C)C(=O)CCC(F)(F)F)[C@H](C)CN([C@@H](C)CO)C(=O)c2cc(NS(=O)(=O)c3ccc(Cl)cc3)ccc2O1 | -4 | -2 | 104* | 103* | 68 | 11 | 72*
O=C(C1CCC1)N1CCCCN2[C@H](CO)[C@H](c3ccc(-c4ccncc4)cc3)[C@H]2C1 | -5 | 3 | 101* | 92 | 82 | -14 | -13
COc1ccc2c3c(n(C)c2c1)[C@H](CO)N(Cc1ccccc1OC)CC31CCN(CC2CCOCC2)CC1 | 5 | -27 | . | . | . | . | .
COc1ccc(CN2CC3(C2)CN(C(=O)Nc2ccc(F)cc2)[C@@H](CO)c2[nH]c4cc(OC)ccc4c23)cc1 | 7 | -71 | . | . | . | . | .
O=C(C[C@@H]1CC[C@@H]2[C@H](COC[C@@H](O)CN2Cc2ccc(Oc3ccccc3)cc2)O1)N1CCN(c2ccccc2)CC1 | 24 | -71 | 96* | 98* | 67 | 11 | 32*
CCC(=O)N1CC2(CN(C(=O)c3cccnc3)C2)c2c([nH]c3cc(OC)ccc23)[C@H]1CO | 0 | -16 | . | . | . | . | .
O=C(C[C@H]1C=C[C@H](NC(=O)Cc2ccccn2)[C@H](CO)O1)NCCCN1CCOCC1 | . | 17 | -30 | . | . | . | .
COc1ccc(C#Cc2ccc3c(c2)[C@@H]2[C@@H](CCN2C(=O)c2ccccc2F)[C@@H](CO)N3)cc1 | 31 | -35 | 106* | 102* | 70 | 20 | 17
O=C(C1CCCC1)N1CC[C@@H]2[C@H](CO)Nc3ccc(-c4cccc(F)c4)cc3[C@@H]21 | 65 | -65 | . | . | . | . | .
C[C@@H]1CCCCO[C@@H](CN(C)C)[C@H](C)CN([C@@H](C)CO)C(=O)c2cc(NC(=O)Cc3ccccc3)ccc2O1 | -4 | 16 | -32 | . | . | . | .
COc1ccc2c3c([nH]c2c1)[C@@H](CO)N(C(=O)Nc1ccc(F)cc1)CC31CCN(C(=O)Cc2ccncc2)CC1 | 7 | -76 | . | . | . | . | .
Cc1noc(C)c1S(=O)(=O)Nc1ccc2c(c1)C(=O)N([C@H](C)CO)C[C@H](C)[C@@H](CN(C)Cc1ccc(C(F)(F)F)cc1)OCCCC[C@@H](C)O2 | . | 11 | 96* | 106* | 24 | 13 | 4
SMILES | C diff growth | Pf Dd2 inh | T cruzi growth-1 | T cruzi growth-2 | T cruzi growth-3 | 3T3 cytotox | NIH3T3 tox 2
COc1ccc(CN(C)C[C@H]2Oc3c(NS(=O)(=O)c4cn(C)cn4)cccc3C(=O)N([C@@H](C)CO)C[C@H]2C)cc1 | -3 | 27 | 9 | . | . | . | .
Cc1noc(C)c1S(=O)(=O)Nc1ccc2c(c1)CC(=O)N([C@H](C)CO)C[C@@H](C)[C@@H](CN(C)Cc1ccc(Cl)c(Cl)c1)O2 | 4 | -10 | 81 | . | . | . | .
C[C@H](O)C#Cc1ccc([C@@H]2[C@@H](CO)N3CCCCN(C(=O)c4ccc5c(c4)OCO5)C[C@@H]23)cc1 | -9 | 4 | 97* | 105* | 32 | 31 | 44*
C[C@H](CO)N1C[C@H](C)[C@H](CN(C)Cc2ccccc2)Oc2ncc(C#Cc3ccc(F)cc3)cc2C1=O | 23 | -26 | 55 | . | . | . | .
CNC[C@H]1OCCCC[C@@H](C)Oc2ccc(NC(=O)Nc3c(C)noc3C)cc2C(=O)N([C@H](C)CO)C[C@H]1C | 2 | 22 | 22 | . | . | . | .
OC[C@@H]1[C@H](c2ccc(C3=CCCC3)cc2)[C@H]2CN(Cc3cncnc3)CCCCN12 | 0 | -27 | ? | 88 | 69 | 14 | 46*
C[C@@H]1CN([C@@H](C)CO)C(=O)c2cccc(NC(=O)c3ccc(-c4nccs4)cc3)c2O[C@H]1CN(C)C(=O)Nc1ccc(F)cc1 | -3 | -27 | 4 | . | . | . | .
